Data reported in PubChem BioAssay (NCI).
Compounds without any hit were thinned out: in the full panel of roughly 83,000, 20% have a hit.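 In brief: 96-well plates, 48 h treatment, single concentration, percent growth endpoint.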 Unmarked numbers belong to inactive results. The source made the active and inactive calls. The calls were made as follows: active = growth percent below 10; inactive = the rest.

Legend:
Test in all cases: NCI-60 one-dose screen, 48 h (100 = growth as untreated, 0 = no growth, -100 = all killed)
Conditions in all cases: 10 µM unless noted
RPMI-8226 leukemia = test system: RPMI-8226 leukemia
OVCAR-8 ovarian = test system: OVCAR-8 ovarian
OVCAR-5 ovarian = test system: OVCAR-5 ovarian
SK-OV-3 ovarian = test system: SK-OV-3 ovarian
IGROV1 ovarian = test system: IGROV1 ovarian
OVCAR-3 ovarian = test system: OVCAR-3 ovarian
HS 578T breast = test system: HS 578T breast
NCI/ADR-RES ovarian = test system: NCI/ADR-RES ovarian
OVCAR-4 ovarian = test system: OVCAR-4 ovarian

SMILES | growth (RPMI-8226 leukemia) | growth (OVCAR-8 ovarian) | growth (OVCAR-5 ovarian) | growth (SK-OV-3 ovarian) | growth (IGROV1 ovarian) | growth (OVCAR-3 ovarian) | growth (HS 578T breast) | growth (NCI/ADR-RES ovarian) | growth (OVCAR-4 ovarian)
COc1cc(Nc2nc(N[C@H]3CCCC[C@@H]3N)nc3cc[nH]c(=O)c23)cc(OC)c1 | 25% | 14.5% | 22.2% | 24.1% | 8.81% (active) | 70.4% | 53.6% | 100% | 
COc1ccc(NC(=O)c2cc(OC)c(OC)c(OC)c2)cc1O | 51.8% | 57.6% | 83.4% | 29.1% | 54.7% | -27.6% (active) | -10.2% (active) | 13.2% | 
CCO/C=N/C1=C(C#N)C(c2ccc(Cl)cc2)c2c(c3ccccc3n(C)c2=O)O1 (stereo unspecified) | 88.1% | 86.3% | 85.1% | 81.8% | 59.1% | 64.3% | 65.5% | 57.3% | 
COc1ccc(-c2nc3sccn3c2/C=C/C(=O)c2cc(F)cc(F)c2)cc1 | 6.15% (active) | 80.7% | 102% | 75.3% |  | 54.7% | 75.1% | 78% | 66.2%
CC1=NC2=CC=CC3=NC(C(Cl)(Cl)Cl)=NC(=N1)N23 | 50.3% | 84.9% | 112% | 87.3% |  | 34.8% | 62.6% | 81.6% | 73%
N/C(=N\S(=O)(=O)c1ccccc1)Nc1nc2ccccc2s1 | 88.6% | 87.6% | 96.9% | 85.4% | 90.8% | 107% | 98.2% | 91.8% | 
COc1ccc2c(c1)NC1=C(C(=O)OC1)C2c1cc(OC)c2c(c1)OCO2 (stereo unspecified) | 25.1% | 20.7% |  | 13% | 24.4% | -44.9% (active) | 14% | 1.91% (active) | 46%
